# Reference: PubChem BioAssay (Tox21)
# Several values for one entry are separate records, joined by “and”; a condition that tells them apart may be missing. Identical values can stand only once. Records with an inconclusive call do not appear. Where a call stands in place of a potency, no number is given. Activity calls are given as the source filed them. Unless noted, calls follow the shape of the dose curve; as a rule, active = well fitted curve in the direction sought with a large enough effect in the repeat runs; inconclusive = weak or mixed curves; inactive = no such curve, though single readings can be large; an effect the other way counts as inactive or inconclusive.
# Molecular target: Estrogen receptor (Homo sapiens) (UniProt P03372)
# Assay: qHTS assay to identify small molecule antagonists of the estrogen receptor alpha (ER-alpha) signaling pathway using the BG1 cell line in the presence of 0.1 nM 17-beta-estradiol (AID 1259244); also: nearly all actives have a fitted effect of over 50% in size; also: potency is read from the fitted curve at half-maximal effect
# Details: VM7Luc4E2 (BG1) ERE-luciferase, antagonist mode, 0.1 nM E2, 22 h; series mostly up to 92.4 µM; activity change, negative = inhibition: at the top concentration
# Procedure, shortened: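 Luciferase signal from VM7Luc4E2 ERE-reporter cells, co-dosed with test compound and 0.1 nM final 17beta-estradiol for 22 h, read with ONE-Glo.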
# Sequence of Estrogen receptor (Homo sapiens) (P03372 whole entry, looked up): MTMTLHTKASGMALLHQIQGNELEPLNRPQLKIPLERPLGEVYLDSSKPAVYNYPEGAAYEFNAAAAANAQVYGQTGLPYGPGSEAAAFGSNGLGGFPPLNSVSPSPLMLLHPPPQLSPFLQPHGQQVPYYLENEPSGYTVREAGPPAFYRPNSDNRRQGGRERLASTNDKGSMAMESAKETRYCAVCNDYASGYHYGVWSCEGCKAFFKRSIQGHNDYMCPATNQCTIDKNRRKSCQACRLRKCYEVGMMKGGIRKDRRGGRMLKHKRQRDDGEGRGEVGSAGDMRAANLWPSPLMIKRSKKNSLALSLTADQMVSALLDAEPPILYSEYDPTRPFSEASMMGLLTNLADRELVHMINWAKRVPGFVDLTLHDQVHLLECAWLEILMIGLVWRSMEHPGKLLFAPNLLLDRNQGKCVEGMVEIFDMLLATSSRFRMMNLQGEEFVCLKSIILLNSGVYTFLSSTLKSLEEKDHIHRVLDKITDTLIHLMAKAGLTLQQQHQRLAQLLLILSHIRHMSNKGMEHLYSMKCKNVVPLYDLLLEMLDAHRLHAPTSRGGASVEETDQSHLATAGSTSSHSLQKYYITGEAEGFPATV
row,SMILES,Potency
1,Nc1cc(-c2ccncc2)c[nH]c1=O,inactive
2,CN(C)c1ccc(C(=N)c2ccc(N(C)C)cc2)cc1,17 µM (active) and 23.4 µM (active)
3,C=C(C)C(=O)OCCC[Si](OC)(OC)OC,inactive

# Test system: not listed separately
# Assay: qHTS assay to identify small molecule phospholipidosis (PLD) inducers (AID 1259344; active = well fitted curve in the direction sought with a large enough effect; an effect the other way counts as inactive or inconclusive)
# Details: HepG2 phospholipidosis, LipidTOX Red imaging, 24 h; series mostly up to 38.3 µM; PLD induction: at the top concentration
# Procedure, shortened: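 Read-out is LipidTOX Red fluorescence (ex 595/em 615) imaged in HepG2 cells after 24 h compound exposure at 37 C, with Hoechst nuclear counterstain (ex 352/em 461) allowing per-cell normalisation.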
SMILES,PLD induction,outcome
CC1=C(/C=C/C(C)=C/C=C/C(C)=C/CO)C(C)(C)CCC1,1.36% (inactive),–
O=S(=O)(O)CCS,-0.332% (inactive),–
OC[C@@H](O)[C@H](O)[C@H](O)[C@@H](O)CO,–,inactive
CC(C)n1c(/C=C/[C@@H](O)C[C@@H](O)CC(=O)O)c(-c2ccc(F)cc2)c2ccccc21,-2.6% (inactive),–
c1ccc2ccccc2c1,0.0357% (inactive),–
Cn1c([N+](=O)[O-])cnc1COC(N)=O,-1.07% (inactive),–
Nc1cc(-c2ccncc2)c[nH]c1=O,-0.809% (inactive),–
CS(=O)(=O)Nc1ccc([N+](=O)[O-])cc1Oc1ccccc1,-0.112% [at 15.5 µM] (inactive),–
CNC[C@H](O)[C@@H](O)[C@H](O)[C@H](O)CO,-1.38% (inactive),–

# Test system: not listed separately
# Assay: qHTS assay to identify small molecule HDAC inhibitors (AID 1259364); also: potency is read from the fitted curve at half-maximal effect;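 also: wild-type HCT-116 cells with endogenous class I/II HDAC activity; nearly all actives have a fitted effect of over 45% in size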; as to activity change, negative = inhibition: top concentration of the series differs between compounds
# Details: HCT-116 HDAC-Glo I/II luminescence, 2 h; series mostly up to 92.4 µM; activity change, negative = inhibition: at the top concentration
# Procedure, shortened: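 HCT-116 wt cells, 1,500/well, overnight attach. Compounds (DMSO) 2 h, 37 °C. HDAC-Glo I/II, 30 min RT. Luminescence.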
row,SMILES,Potency
1,CC1=C(/C=C/C(C)=C/C=C/C(C)=C/CO)C(C)(C)CCC1,inactive
2,NCc1cccc(CN)c1,inactive
3,CN(C)c1cccc(O)c1,inactive
4,OCC1CCCO1 (centres undefined),inactive
5,CCCCC(CC)C(=O)OCCOCCOCCOC(=O)C(CC)CCCC (centres undefined),inactive
6,O=S(=O)(O)CCS,inactive
7,Oc1ccc2ccccc2c1,inactive
8,Cc1ccc(C(=O)O)o1,inactive
9,ClC1=C(Cl)C(Cl)(Cl)C(Cl)=C1Cl,inactive
10,OC[C@@H](O)[C@H](O)[C@H](O)[C@@H](O)CO,inactive
11,CCOC(=O)/C=C\C(=O)OCC,inactive
12,CC1=CC[C@H]2C[C@@H]1C2(C)C,inactive
13,CCc1ccccc1O,inactive
14,COCC(C)O (centres undefined),inactive
15,CC(C)NCC(O)COc1cccc2ccccc12 (centres undefined),inactive
16,CCCCCCOC(C)=O,inactive
17,CC(C)n1c(/C=C/[C@@H](O)C[C@@H](O)CC(=O)O)c(-c2ccc(F)cc2)c2ccccc21,inactive
18,c1ccc2ccccc2c1,inactive
19,CC(C)(C)C1CCC(O)CC1 (centres undefined),inactive

row,SMILES,Potency
1,O=S(=O)(O)c1cc(S(=O)(=O)O)c2c(N=Nc3ccccc3)c(O)ccc2c1,inactive
2,Cn1c([N+](=O)[O-])cnc1COC(N)=O,inactive
3,CCCCCCCCC,inactive
4,Cc1ccc(N)c(S(=O)(=O)O)c1,inactive
5,C=C(C)C(=O)OCCCCCC,inactive
6,Oc1c(Cl)cc(Cl)c(Cl)c1Cl,inactive
7,Cc1cc(O)c2c(c1)C(=O)c1cc(O)cc(O)c1C2=O,5.32 µM (active) and 1.93 µM (active)
8,Nc1c(S(=O)(=O)O)cc(Br)c2c1C(=O)c1ccccc1C2=O,inactive
9,C=C(C)C(=O)OCC(CC)(COC(=O)C(=C)C)COC(=O)C(=C)C,inactive
10,Nc1cc(-c2ccncc2)c[nH]c1=O,inactive
11,CS(=O)(=O)Nc1ccc([N+](=O)[O-])cc1Oc1ccccc1,inactive
12,CCCCC(CC)COC(=O)CCCCCCCC(=O)OCC(CC)CCCC (centres undefined),inactive
13,CN(C)c1ccc(C(=N)c2ccc(N(C)C)cc2)cc1,inactive
14,CCCCCCC(C)(C)S,inactive
15,CCOC(=O)C1OC1c1ccccc1 (centres undefined),49.5 µM (active)
16,Clc1ccc(Cl)c(Cl)c1Cl,inactive
17,CNC[C@H](O)[C@@H](O)[C@H](O)[C@H](O)CO,inactive
18,C=C(C)C(=O)OCCC[Si](OC)(OC)OC,inactive
19,CCCCC(CC)COC(=O)/C=C\C(=O)OCC(CC)CCCC (centres undefined),inactive

# Test system: not listed separately
# Assay: qHTS assay to identify small molecule HDAC inhibitors - cell viability counter screen (AID 1259365); also: nearly all actives have a fitted effect of over 50% in size
# Details: HCT-116 viability, CellTiter-Glo ATP luminescence, 2 h; series mostly up to 92.4 µM; activity change, negative = cytotoxicity: at the top concentration
# Procedure, shortened: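 CellTiter-Glo luminescence (30 min, room temperature) reported viability after a 2 h compound exposure at 37 C. Cells: wild-type HCT-116, 1,500 per well, seeded the night before.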
row,SMILES,outcome
1,CC1=C(/C=C/C(C)=C/C=C/C(C)=C/CO)C(C)(C)CCC1,inactive
2,NCc1cccc(CN)c1,inactive
3,CN(C)c1cccc(O)c1,inactive
4,OCC1CCCO1 (centres undefined),inactive
5,CCCCC(CC)C(=O)OCCOCCOCCOC(=O)C(CC)CCCC (centres undefined),inactive
6,O=S(=O)(O)CCS,inactive
7,Oc1ccc2ccccc2c1,inactive
8,Cc1ccc(C(=O)O)o1,inactive
9,ClC1=C(Cl)C(Cl)(Cl)C(Cl)=C1Cl,inactive
10,OC[C@@H](O)[C@H](O)[C@H](O)[C@@H](O)CO,inactive
11,CCOC(=O)/C=C\C(=O)OCC,inactive
12,CC1=CC[C@H]2C[C@@H]1C2(C)C,inactive
13,O=C(c1ccc(O)cc1)c1ccc(O)cc1O,inactive
14,CCc1ccccc1O,inactive
15,COCC(C)O (centres undefined),inactive
16,CC(C)NCC(O)COc1cccc2ccccc12 (centres undefined),inactive
17,CCCCCCOC(C)=O,inactive
18,CC(C)n1c(/C=C/[C@@H](O)C[C@@H](O)CC(=O)O)c(-c2ccc(F)cc2)c2ccccc21,inactive
19,c1ccc2ccccc2c1,inactive
20,CC(C)(C)C1CCC(O)CC1 (centres undefined),inactive

row,SMILES,outcome
1,O=S(=O)(O)c1cc(S(=O)(=O)O)c2c(N=Nc3ccccc3)c(O)ccc2c1,inactive
2,Cn1c([N+](=O)[O-])cnc1COC(N)=O,inactive
3,CCCCCCCCC,inactive
4,Cc1ccc(N)c(S(=O)(=O)O)c1,inactive
5,C=C(C)C(=O)OCCCCCC,inactive
6,Oc1c(Cl)cc(Cl)c(Cl)c1Cl,inactive
7,Cc1cc(O)c2c(c1)C(=O)c1cc(O)cc(O)c1C2=O,inactive
8,Nc1c(S(=O)(=O)O)cc(Br)c2c1C(=O)c1ccccc1C2=O,inactive
9,C=C(C)C(=O)OCC(CC)(COC(=O)C(=C)C)COC(=O)C(=C)C,inactive
10,Nc1cc(-c2ccncc2)c[nH]c1=O,inactive
11,CS(=O)(=O)Nc1ccc([N+](=O)[O-])cc1Oc1ccccc1,inactive
12,CCCCC(CC)COC(=O)CCCCCCCC(=O)OCC(CC)CCCC (centres undefined),inactive
13,CN(C)c1ccc(C(=N)c2ccc(N(C)C)cc2)cc1,inactive
14,CCCCCCC(C)(C)S,inactive
15,CCOC(=O)C1OC1c1ccccc1 (centres undefined),inactive
16,Clc1ccc(Cl)c(Cl)c1Cl,inactive
17,CNC[C@H](O)[C@@H](O)[C@H](O)[C@H](O)CO,inactive
18,C=C(C)C(=O)OCCC[Si](OC)(OC)OC,inactive
19,CCCCC(CC)COC(=O)/C=C\C(=O)OCC(CC)CCCC (centres undefined),inactive
